Bioassay records deposited in PubChem by National Center for Advancing Translational Sciences (NCATS).
Rows were chosen to be rich in hits. Some 7.5% of all compounds tested hit in one or more screens of this group.
Luc counter – Kinase-Glo luciferase inhibition (counter-screen) | Q27757 | Kinase-Glo luciferase, ATP luminescence, 8 min | Potency, µM (highest dose often 38.3 µM), without a hit: at the top dose activity change, negative = inhibition, hits mostly inhibitors | 0.28% of 200,000 active; note: % is set by controls: 0 for no effect and ±100 for the full control effect; nearly all actives have a fitted effect of over 60% in size
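Recombinant Kinase-Glo luciferase, 10 uM ATP (linear range), luciferin; imidazole pH 7.2 / KCl / MgCl2 / Tween / BSA buffer; 8 min RT; luminescence.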
ELG1 genotox – induces genotoxicity in HEK293T cells with luciferase-tagged ELG1 | HEK293T ELG1-luciferase reporter, luminescence, 16 h | Potency, µM (titrated, usually from 46 µM), for the others: at the highest dose activity change, positive = activation, most hits filed as activators | 1.3% of 330,000 active; note: % of control where 0% means no effect; nearly all actives have a fitted effect of over 60% in size
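DMSO vehicle served as control against compound-treated ELG1-luciferase HEK293T cells; exposure lasted 16 hr at 37 °C and 5% CO2, followed by ONE-Glo luminescence detection after 30 min.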
FLuc counter – firefly luciferase modulation, counter-screen for miR-21 project; P08659; purified FLuc, Km substrates, luminescence inhibition; Potency, µM (doses to about 57.5 µM), inactives show at the top dose activity change, negative = inhibition, actives largely listed as inhibitors; 6.9% of 360,000 active; AID 588342;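 note: plate controls were vehicle for no effect and reference inhibitor for full effect; nearly all actives have a fitted effect of over 55% in size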
Target sequence (P08659 whole entry, looked up): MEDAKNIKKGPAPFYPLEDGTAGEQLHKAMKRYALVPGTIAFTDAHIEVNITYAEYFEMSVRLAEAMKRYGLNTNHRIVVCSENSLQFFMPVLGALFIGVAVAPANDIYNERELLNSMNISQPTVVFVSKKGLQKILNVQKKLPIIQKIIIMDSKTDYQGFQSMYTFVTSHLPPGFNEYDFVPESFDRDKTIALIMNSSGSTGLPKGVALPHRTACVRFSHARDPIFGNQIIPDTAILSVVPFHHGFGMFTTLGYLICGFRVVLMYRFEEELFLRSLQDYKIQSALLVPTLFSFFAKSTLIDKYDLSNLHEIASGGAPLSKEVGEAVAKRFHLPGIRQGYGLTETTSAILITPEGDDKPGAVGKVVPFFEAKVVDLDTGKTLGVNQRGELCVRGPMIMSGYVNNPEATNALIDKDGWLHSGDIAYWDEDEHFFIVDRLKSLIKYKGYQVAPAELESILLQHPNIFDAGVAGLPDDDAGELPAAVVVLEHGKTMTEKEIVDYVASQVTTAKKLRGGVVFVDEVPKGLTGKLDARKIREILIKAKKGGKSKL
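Purified P. pyralis luciferase, 10 nM final, with Km-level 10 uM D-luciferin and 10 uM ATP in 50 mM Tris acetate pH 7.5, 10 mM Mg acetate, 0.01% Tween-20, 0.05% BSA; 6-point qHTS titration about 60 µM downward; luminescence read.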
SMN2 splice up – increases expression of the SMN2 splice variant. 2.8% of 210,000 active. Potency, µM (top dose mostly 46.1 µM), inactives show at the top dose activity change, positive = activation, most hits filed as activators. HEK293 SMN2-luciferase splicing reporter, luminescence, 30-36 h; note: % of control where 0% means no effect; nearly all actives have a fitted effect of over 55% in size
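HEK293 cells carry an SMN2 […]–luciferase reporter in which exon 7 inclusion puts luciferase in frame. Cells were plated 10-12 h before compound addition, then incubated 30-36 h at 37C. ONE-Glo luminescence was read; sodium butyrate at 4.5 mM final served as control.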
NPC1 promoter act – activators of NPC1 promoter. Huh7 NPC1 promoter luciferase reporter, 24 h. 2.4% of 320,000 active. AID 485313. Potency, µM (titrated, usually from 9.22 µM), without a hit: at the highest dose activation, most hits filed as activators; note: % of control where 0% means no effect; nearly all actives have a fitted effect of over 60% in size
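Stable NPC1-promoter luciferase Huh7 line; cpd (DMSO) 24 h, 37 °C, 5% CO2; Amplite luciferase reagent 10 min RT; luminescence readout. qHTS format.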
Rab9 promoter act – activators of Rab9 promoter; 2.8% of 320,000 active; Huh7 Rab9 promoter-luciferase reporter, luminescence, 24 h; AID 485297; Potency, µM (top dose mostly 9.22 µM), inactives show at the highest dose activation, negative = inhibition, usual class: activators; note: % of control where 0% means no effect; nearly all actives have a fitted effect of over 60% in size
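Using Huh7 cells stably transfected with Rab9 promoter–luciferase, compounds were incubated 24 h at 37 °C, 5% CO2; luciferase luminescence was read 10 min after reagent addition.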
The depositor's hits bear a star; u = inconclusive; x = not tested or not shown; [ ] = another dose, or the depositor's remark. Calls come from the whole dose curve; as a rule, active = well fitted curve in the direction sought with a large enough effect; inconclusive = small, poorly fitted or top-dose-only effect, or another doubt; inactive = no such curve, though single readings can be large; an effect the other way counts as inactive or inconclusive. Potency is the fitted concentration of half-maximal effect.

SMILES	Luc counter	ELG1 genotox	FLuc counter	SMN2 splice up	NPC1 promoter act	Rab9 promoter act
O=C(Nc1nnc(Cc2ccc(Cl)cc2)s1)c1cccs1	1%	21%	-1%	15%	17%	20%
COc1ccccc1C(=O)Nc1nnc(-c2ccco2)s1	2%	1.6µM*	2.7µM*	11µM*	0%	u
O=C(Nc1nnc(C(F)(F)F)s1)c1ccc(Br)s1	0%	11%	8.5µM*	u	u	12%
CCN(CC)C[C@@H](O)c1ccc2ccc3ccccc3c2c1	-5%[7.66 µM]	x	x	-5%[9.22 µM]	x	x
COc1ccc(-c2cc(C(=O)NCC3CCCO3)c3cc(C)ccc3n2)cc1 (stereo not drawn)	-2%	3%	2.1µM*	u	16%	21%
O=C(CC(=O)NCCc1ccccc1)NCCc1ccccc1	x	1%	-2%	x	-3%	-3%
COc1cc2c(cc1OC)CN(C(=O)c1ccncc1)CC2	x	0%	-1%	x	4%	-2%
Cc1nn(-c2ccc(Cl)c(Cl)c2)c(=O)c2ccccc12	-5%	4%	-19%	-4%	26%	19%
O=C(COC(=O)c1cccnc1Cl)c1ccc(F)cc1	-15%	7%	3µM*	14%	2%	1%
C=CCOc1c(CNc2ccc(C(=O)O)cc2)cccc1OCC	-3%	18%	21µM*	u	u	u
COc1ccc(-c2c(C)c3ccc(O)cc3oc2=O)cc1	x	13%[9.26 µM]	15µM*	x	u	14%
O=C(C1CC1)N1N=C(c2ccncc2)CC1(O)C(F)(F)F (stereo not drawn)	3%	-1%	0%	11%	-1%	-1%
Cc1ccc(C(=O)C(C)OC(=O)CN2C(=O)NC3(CCCC3)C2=O)cc1 (stereo not drawn)	x	3%	1%	x	-4%	-3%
Cc1cccc(NC(=O)c2c(N)sc3c2CCC(C)C3)c1 (stereo not drawn)	x	x	u	17%	x	x
Cc1ccc(NC(=O)N2CCCCCC2)cc1C	x	u	17µM*	x	4.5µM*	3.2µM*
Cc1ccc(-c2cc(N)n(-c3ccc(C)cc3)n2)cc1	-5%	u	13µM*	u	2.5µM*	3.5µM*
COC(=O)c1cc2oc(C)cc2n1CC(=O)Nc1ccc(C)cc1C	x	x	-8%	-2%	x	x
COc1ccccc1/C=C1\SC(=S)N(CCC(=O)Nc2cccc(O)c2)C1=O	x	-9%	u	x	1%	0%
COc1ccc(NC(=O)COC(=O)c2c3c(nc4ccccc24)CCCC3)cc1Cl	-4%	-16%	11µM*	-15%	1%	-12%
COc1ccccc1C(=O)Nc1ccnn1C1CCN(Cc2ccc3nonc3c2)CC1	x	-9%	-14%	x	2%	-2%
NNC(=O)c1ccc(OCc2nc3ccccc3[nH]2)cc1	-4%[7.66 µM]	x	x	-15%[9.22 µM]	x	x
C/C=C/c1ccc(OCC(=O)OCc2csc(CC(=O)Nc3ccccc3C)n2)c(OC)c1	x	2%	-8%	x	1%	0%
Cc1cc(C)cc(NC(=O)c2cc(Cl)sc2Cl)c1	1%	-1%	u	2%	2%	-1%
O=C(/C=C/c1ccco1)Nc1cc(Cl)ccc1C(=O)O	-1%	1%	19µM*	3%	3%	-4%
COc1ccc(OCC(=O)N/N=C2\CCCCc3ccccc32)cc1	0%	-2%	-7%	-7%	0%	-3%
O=C(CSc1nc2ccccc2[nH]1)c1ccc2c(c1)OCO2	-1%	13µM*	12µM*	7%	u	1.4µM*
Cc1ccc(C(=O)OCC(=O)c2ccccc2)cc1	x	0.58µM*	1.9µM*	x	0.32µM*	0.56µM*
CCn1c2ccccc2c2cc(/C(C)=N/O)ccc21	-2%	1%	-21%	-25%	-4%	-4%
COc1cc(Nc2ccccn2)cc(C(=O)Nc2cccc(C(F)(F)F)c2)c1	x	-13%	u	x	2%	-10%
